HT1080NT lethal – kills 2HG-producing HT-1080-NT fibrosarcoma cells; HT-1080-NT fibrosarcoma viability, CellTiter-Glo ATP luminescence, 48 h; Potency, µM (top dose mostly 46.1 µM), inactives show at the highest dose activity, negative = less viability, actives largely listed as cytotoxic; 1.6% of 360,000 active; AID 686970;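 further: NT is the 2HG producing partner of a matched IDH1 knockdown line; potency means the concentration at half of the fitted maximal effect; 0% = DMSO-treated cells and -100% = media-only wells without cells; nearly all actives have a fitted effect of over 55% in size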
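Toxicity toward the 2HG-producing NT line was scored as %Activity, normalised to DMSO and no-cell wells, from CellTiter-Glo luminescence after 48 hours' treatment.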
ALOX12 inh – ALOX12 (human) lipoxygenase inhibition; P18054; purified 12hLO, xylenol orange hydroperoxide absorbance; Potency, µM (titrated, usually from 108 µM), inactives show top-dose activity change, negative = inhibition, hits mostly inhibitors; 1.1% of 580,000 active; AID 1671190; further: potency means the concentration at half of the fitted maximal effect
Target sequence (P18054 whole entry, looked up): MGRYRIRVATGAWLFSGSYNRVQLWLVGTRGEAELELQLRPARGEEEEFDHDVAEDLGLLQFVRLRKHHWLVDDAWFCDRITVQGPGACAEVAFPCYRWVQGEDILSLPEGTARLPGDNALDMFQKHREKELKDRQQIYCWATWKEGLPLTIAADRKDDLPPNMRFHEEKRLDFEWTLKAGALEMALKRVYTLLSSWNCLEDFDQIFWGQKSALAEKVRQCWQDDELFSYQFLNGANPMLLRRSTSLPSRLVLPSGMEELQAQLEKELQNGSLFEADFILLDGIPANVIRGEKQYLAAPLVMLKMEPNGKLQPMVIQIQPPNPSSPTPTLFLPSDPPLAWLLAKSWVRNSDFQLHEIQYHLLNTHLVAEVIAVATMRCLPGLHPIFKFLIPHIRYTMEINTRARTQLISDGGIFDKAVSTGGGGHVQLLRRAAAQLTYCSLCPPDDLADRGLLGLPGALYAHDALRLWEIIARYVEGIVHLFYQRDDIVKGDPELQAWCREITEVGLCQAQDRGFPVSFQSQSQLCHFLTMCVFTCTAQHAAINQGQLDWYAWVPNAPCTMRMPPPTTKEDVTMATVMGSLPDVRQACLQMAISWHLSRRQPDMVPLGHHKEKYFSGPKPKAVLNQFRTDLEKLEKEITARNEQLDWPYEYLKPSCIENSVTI
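Purified human 12hLO at 150 nM in 25 mM Hepes, 0.01% Triton X-100, pH 7.0, preincubated 15 min at room temperature with compound. Reaction started with 40 uM arachidonic acid, 30 min at room temperature. Hydroperoxide measured by Fe-xylenol orange, 573/405 nm absorbance ratio.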
IL1B secr inh – inhibitors of inflammasome signaling (IL-1 beta secretion). THP-1 LPS/ATP IL-1B secretion, AlphaLISA, 16 h; active compounds read low. activity change, % at 57.5 µM. 4.7% of 360,000 active. AID 743279; in the data active means activity change below about -50%; inconclusive means mostly about -30% to -49%
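THP-1 cells pretreated 1 hr with compounds (up to 57.5 uM final), then stimulated with LPS (250 ng/mL final) plus ATP (1.25 mM final); secreted IL-1B measured by AlphaLISA after 16 hr, decreased signal indicating inhibition.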
HT1080 IDH1KD tx – toxicity to HT-1080 IDH1 knockdown cells (counter line) | Potency, µM (doses to about 46.1 µM), without a hit: at the highest dose activity, negative = toxicity, most hits filed as cytotoxic | AID 686971 | HT-1080 IDH1 knockdown viability, ATP luminescence, 48 h | 2% of 360,000 active;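 further: potency means the concentration at half of the fitted maximal effect; 0% = DMSO wells and -100% = cell-free medium wells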
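Using the IDH1-knockdown HT-1080 line run in the same batch and compound series as the NT line, viability after 48 h at 37 °C was determined by CellTiter-Glo luminescence and expressed as % activity.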
TDP1 cell noCPT – qHTS for Inhibitors of human tyrosyl-DNA phosphodiesterase 1 (TDP1): qHTS in cells in absence of CPT; DT40 Tdp1-/- hTDP1 cells, no CPT, ATP luminescence, 48 h; Potency, µM (highest dose often 46.2 µM), for the others: at the highest dose activity change, negative = growth inhibition, actives largely listed as inhibitors; 15% of 420,000 active; further: potency means the concentration at half of the fitted maximal effect; nearly all actives have a fitted effect of over 55% in size
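A cellular qHTS used chicken DT40 cells lacking endogenous Tdp1 but carrying stably transfected human TDP1. Compounds were applied without camptothecin, and cell growth kinetics were judged by ATP-dependent luminescence after ≥48 hr.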
TDP1 cell CPT – growth inhibition of DT40 Tdp1-/-;hTDP1 cells with camptothecin (screen for TDP1 inhibitors) | chicken DT40 Tdp1-/-;hTDP1 cells + 20 nM CPT, ATP luminescence, 48 h | Potency, µM (doses to about 46.2 µM), inactives show at the highest dose activity change, negative = growth inhibition, most hits filed as inhibitors | 12% of 420,000 active | AID 686979; further: potency means the concentration at half of the fitted maximal effect; nearly all actives have a fitted effect of over 55% in size
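Chicken DT40 Tdp1-/- cells stably complemented with human TDP1 were seeded at 400 cells/well in medium containing 20 nM camptothecin, exposed to pin-transferred compounds, and grown at 37 °C for at least 48 hr. Viability was read as ATP luminescence.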
Starred values were filed as active, the others as inactive; i = inactive; ? = inconclusive; nt = not tested or not shown; [ ] = another dose, or the depositor's remark. Many of the other results were omitted from the sample, so hits are more common in it than they were. Unless noted, the call rests on the fitted dose curve; in most records, active means well fitted curve in the direction sought with a large enough effect; inconclusive means small, poorly fitted or top-dose-only effect, or another doubt; inactive means no such curve, though single readings can be large; an effect the other way counts as inactive or inconclusive. Unless noted, on the % scale 0 is the no-effect control and ±100 the full control effect.

SMILES | HT1080NT lethal | ALOX12 inh | IL1B secr inh | HT1080 IDH1KD tx | TDP1 cell noCPT | TDP1 cell CPT
O=C(CCCc1ccccc1)Nc1ccnn1C1CCN(Cc2ccccc2F)CC1 | 1.4% | -0.3% | -18.6 | 4.8% | 20.6µM* | 23.1µM*
COc1ccccc1/C=C/C(=O)OCC(=O)c1cc(C)n(C)c1C | 22.8% | 7.8% | -13.6 | 19.2% | ? | ?
COC(=O)c1sc(N)c(C(=O)OC)c1COC(=O)c1c(C)noc1C | 7.08µM* | 0.0% | 30.6 | 6.31µM* | 5.17µM* | 3.66µM*
Cc1ccc(-n2cc(CNCCCn3cccn3)c(-c3cccc(C)c3)n2)cc1 | ? | -21.9% | -99.2* | ? | 16.4µM* | 13µM*
CCOc1ccccc1CNC(=O)CCn1ccc2cc(S(=O)(=O)N3CCCCC3)ccc21 | -10.4% | -23.7% | 3.3 | -2.7% | 29.1µM* | 16.4µM*
Cc1[nH]c2ccccc2c1/C=C/C(=O)c1ccccc1 | -28.1% | -10.4% | -12.5 | ? | ? | ?
Cc1ccc(Cl)cc1NC(=O)NCCN1CCCCC1 | -1.8% | -22.8% | -10.1 | -1.2% | -15.7% | 24.8%
CCc1ccc(NC(=O)c2ccc(OCc3ccccc3)cc2)cc1 | nt | -1.9% | nt | nt | nt | nt
O=C(NC(=O)c1c(F)cccc1F)Nc1cccc(Oc2ncc(Cl)cn2)c1 | -7.2% | -1.0% | 0.0 | 3.1% | 5.8µM* | ?
Cc1cccc(-c2nn(-c3ccccc3)cc2CNCCO)c1 | nt | nt | nt | nt | 12.6µM* | ?
Cc1oc(-c2ccccc2F)nc1CSCC(=O)NCCc1ccccc1 | nt | -2.7% | nt | nt | 18.4µM* | 13µM*
O=C1c2ccccc2-c2onc3c(NCCO)cc(NC4CCCCC4)c1c23 | nt | -17.3% | nt | nt | ? | 18.4µM*
CCOC(=O)c1[nH]cnc1C(=O)Nc1ccccn1 | -14.2% | 2.7% | -63.9* | 23.3% | -6.2% | -13.9%
CCOc1ccc(C(=O)N[C@@H]2CN(c3ncccn3)C[C@H]2CO)cc1 | nt | 31.1% | nt | nt | nt | nt
CCOc1ccc(NC(=O)Cn2c(=O)n(-c3ccccc3)c(=O)c3ccc(C(=O)NCc4ccc5c(c4)OCO5)cc32)cc1 | nt | -23.2% | nt | nt | 20.6µM* | 20.6µM*
COc1ccc(-c2cc(C(=O)Nc3cc(OC)c(OC)c(OC)c3)no2)cc1 | -1.2% | 9.5% | -13.7 | 3.8% | -20.6% | ?
Cc1onc(-c2ccccc2Cl)c1C(=O)NCc1nc(-c2ccccc2)no1 | -6.0% | 92.8% | -11.6 | -8.2% | 9.2µM* | 9.2µM*
Cc1ccc(S(=O)(=O)N2CCN(C(=O)c3ccc(S(=O)(=O)N4CCCC4)cc3)CC2)cc1 | 5.7% | 0.7% | -11.2 | 3.2% | 10.8% | -5.9%
COc1ccc(-c2c(-c3cc(OC)cc(OC)c3)n(C)c3ccc(-c4ccc(S(N)(=O)=O)cc4)cc23)cc1 | -6.8% | 2.2% | -53.9* | -23.9% | 4.11µM* | 10.3µM*
O=C(CCc1ccc(O)cc1)N1CC[C@H](N2CCOCC2)[C@H](CCCO)C1 | nt | 26.5% | nt | nt | nt | nt
CCCCCCSc1ccc([C@@H]2[C@H]3C(=O)N(C)C(=O)[C@H]3[C@]3(C(=O)OC)CCCCN23)cc1 | 7.4% | ? | -18.4 | 0.3% | ? | ?
O=C(Nc1nc2n(n1)C(c1ccc(F)cc1)C=C(c1ccccc1)N2)c1ccco1 (stereo unspecified) | nt | -13.6% | nt | nt | 23.1µM* | 16.4µM*
CC(C)CC(=O)NC(NC(=S)Nc1ccccc1)C(Cl)(Cl)Cl (stereo unspecified) | -7.3% | 55.8% | -77.1* | ? | ? | ?
CCc1ccc(CN2CCCC(c3nnc(Cn4ccnc4)n3C)C2)nc1 (stereo unspecified) | nt | 84.8% | nt | nt | nt | nt
COc1ccc(NC(=O)CC2Sc3ccccc3NC2=O)cc1 (stereo unspecified) | nt | -29.2% | nt | nt | nt | nt
SMILES | HT1080NT lethal | ALOX12 inh | IL1B secr inh | HT1080 IDH1KD tx | TDP1 cell noCPT | TDP1 cell CPT
Cn1nc(C(=O)NCCc2ccc(S(N)(=O)=O)cc2)c2c1-c1ccccc1S(=O)(=O)C2 | 4.2% | 12.0% | 0.0 | 13.7% | 5.1% | 1.3%
Cn1c(Oc2ccc(F)cc2)c(C=O)c2ccccc21 | -22.1% | -2.0% | -92.3* | -20.9% | ? | ?
CCCNC(=O)c1cn(CC)c2cc(N3CCN(C)CC3)c(F)cc2c1=O | 7.4% | 0.0% | 3.3 | 8.6% | -1.7% | -1.9%
CCNC(=O)NC(=O)C(C)N(C)Cc1ccco1 (stereo unspecified) | nt | -8.2% | nt | nt | nt | nt
COc1ccccc1N1CCN(C(=O)CCCCn2c(=O)[nH]c3ccsc3c2=O)CC1 | 2.3% | 20.7% | -0.1 | 2.1% | 16.4µM* | ?
COc1cc(OC)cc(-c2cc3cc4c(cc3cn2)OCO4)c1 | 0.92µM* | nt | 35.7 | 0.581µM* | 0.517µM* | 0.651µM*
CCC(Sc1ccc2nnc(-c3ccc(F)cc3)n2n1)C(=O)O (stereo unspecified) | -0.7% | ? | -0.7 | -9.6% | ? | 0.1%
Cc1ccnc(NC(=O)C2CCN(S(=O)(=O)c3ccc(C)c(C)c3)CC2)c1 | -21.0% | -19.8% | -83.6* | -12.4% | -20.2% | -3.6%
Cc1cc2c(C)cc(=O)[nH]c2cc1NC(=O)CCl | ? | ? | -96.2* | ? | 2.31µM* | 5.17µM*
CCN(CC)c1ccc(/C=C/c2cccc[n+]2C)c(OC)c1 | ? | ? | -91.8* | ? | 0.0517µM* | 1.16µM*
O=C(Nc1ccc(Cl)cc1)c1nc[nH]c1C(=O)Nc1ccccc1F | 2.4% | 5.9% | -15.5 | 24.4% | 14.6µM* | ?
CCCSc1ccccc1C(=O)NC(C)(C)C | nt | 0.5% | nt | nt | nt | nt
CN(C)c1nc2c(c(=O)[nH]1)CCN(C(=O)CCC1CCCC1)CC2 | nt | 32.8% | nt | nt | nt | nt
CCOc1cc(N2CCOCC2)c(OCC)cc1NC(=O)c1c(-c2ccccc2)noc1C | -1.4% | -13.8% | 5.1 | 0.6% | -54.3% | ?
O=C(NC1CCN(Cc2ccccc2)CC1)c1cccc2c1CCN2C(=O)c1ccccc1 | nt | -1.5% | nt | nt | nt | nt
CC(C)CNC(=O)Cc1ccc(-n2c(=O)c3ccccc3n(Cc3ccccc3F)c2=O)cc1 | nt | 9.7% | nt | nt | nt | nt
CC(C)(C)[C@H]1COC(=O)[C@H](NC(=O)OCC2c3ccccc3-c3ccccc32)C/C=C\C[C@@H](CC(=O)N[C@@H](CO)Cc2ccccc2)C(=O)N1 | ? | -17.1% | 20.9 | 0.5% | ? | 7.31µM*

Screening results (PubChem)
